The values below come from PubChem BioAssay (Tox21).

Assay [1] is described as follows: qHTS assay to identify small molecule antagonists of the vitamin D receptor (VDR) signaling pathway - cell viability counter screen (AID 743225). Note: % is set by controls: 0 for no effect and ±100 for the full control effect; nearly all actives have a fitted effect of over 50% in size. A digest of the protocol:
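Same-well multiplex: following 16 h treatment of HEK 293T cells carrying a UAS-driven beta-lactamase reporter with compound and agonist (3 nM final), and a 2 h FRET substrate step, CellTiter-Glo was added and luminescence read after 30 min.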

Assay [2] is described as follows: qHTS assay to identify small molecule agonists of the NFkB signaling pathway - cell viability counter screen (AID 1159515; calls by dose curve; note: series mostly up to about 61 µM; % is set by controls: 0 for no effect and ±100 for the full control effect; nearly all actives have a fitted effect of over 55% in size). A digest of the protocol: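 5 hr compound treatment of NFkB-bla ME-180 cells (2,000/well, seeded overnight beforehand), followed by reporter substrate for 1.5 hr. CellTiter-Glo added afterward; luminescence after 30 min RT.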
In general terms: In qHTS, concentration-response curves come from the screen itself.

Assay [3] can be described thus: qHTS assay to identify small molecule agonists of the endoplasmic reticulum stress response signaling pathway (AID 1159516; active = well fitted activation curve with a large enough effect in the signal ratio in the repeat runs, not every such curve was filed as active; the % refers to the signal ratio; note: potency is the fitted concentration of half-maximal effect; for activation: % is set by controls: 0 for no effect and ±100 for the full control effect). Put shortly: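 Reporter HeLa cells (ESRE-beta-lactamase) underwent 5 hr compound incubation at 37 C and 5% CO2 in quantitative HTS format. Detection followed 2 hr of FRET substrate loading at room temperature.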
Assay [4] in a line: qHTS assay to identify small molecule agonists of the endoplasmic reticulum stress response signaling pathway - cell viability counter screen (AID 1159517; calls by dose curve; note: series mostly up to about 61 µM; % is set by controls: 0 for no effect and ±100 for the full control effect; nearly all actives have a fitted effect of over 50% in size). A digest of the protocol: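 HeLa cells carrying an ESRE-driven beta-lactamase reporter receive compound for 5 hr at 37 C. Cell viability is then gauged with CellTiter-Glo by luminescence, 30 min at room temperature.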
Assay [5] in a line: qHTS assay to identify small molecule antagonists of the retinoid-related orphan receptor gamma (ROR-gamma) signaling pathway - cell viability counter screen (AID 1159520). Note: % is set by controls: 0 for no effect and ±100 for the full control effect; nearly all actives have a fitted effect of over 50% in size. Put shortly:
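Cytotoxicity was read from cellular ATP (CellTiter-Glo luminescence) after 16 hr at 37 C with 1 uM doxycycline induction. The inducer was added 2 hr after compound transfer to Tet-on ROR gamma CHO cells.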

The target of assay [6] is Nuclear receptor ROR-gamma (Homo sapiens) (UniProt P51449). Briefly: qHTS assay to identify small molecule antagonists of the retinoid-related orphan receptor gamma (ROR-gamma) signaling pathway (AID 1159521;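 note: CHO cells with doxycycline inducible ROR-gamma driving an RORE luciferase reporter; top concentration of the series differs between compounds; % is set by controls: 0 for no effect and ±100 for the full control effect; nearly all actives have a fitted effect of over 50% in size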). A digest of the protocol:
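Inducible-expression reporter assay: doxycycline (1 uM final) switched on RORγ in CHO cells bearing a ROR response element-luciferase construct, with test compounds present from 2 h beforehand. Decreased luminescence after 16 h defined antagonist activity.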

Assay [7] can be described thus: qHTS assay to identify small molecule agonists of the AP-1 signaling pathway - cell viability counter screen (AID 1159525; calls by dose curve; note: nearly all actives have a fitted effect of over 55% in size). A digest of the protocol:
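Luminescent ATP readout (Cell Titer Glo, 30 min RT), normalised to DMSO and tetra n-octyl ammonium bromide controls. Cells were ME-180 AP-1-bla in 0.5% dialyzed FBS Opti-MEM, with a 5 h, 37 °C compound exposure.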

A short description of assay [8]: qHTS assay to identify small molecule agonists of the AP-1 signaling pathway (AID 1159526; calls by dose curve; note: % is set by controls: 0 for no effect and ±100 for the full control effect).
The target in assay [9] is Retinoic acid receptor RXR-alpha (Homo sapiens) (UniProt P19793). Description: qHTS assay to identify small molecule agonists of the RXR signaling pathway (AID 1159527; calls by dose curve; note: % is set by controls: 0 for no effect and ±100 for the full control effect; nearly all actives have a fitted effect of over 35% in size). A digest of the protocol:
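Compounds in DMSO were added to RXR-alpha-UAS-bla HEK 293T cells kept in 2% charcoal-stripped serum, and incubated 16 hr at 37 C with 5% CO2. Reporter signal came from a 2 hr B/G FRET substrate step.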

Assay [10] can be described thus: qHTS assay to identify small molecule agonists of the RXR signaling pathway - cell viability counter screen (AID 1159529). A digest of the protocol:
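Counter screen: CellTiter-Glo luminescence. Cells: RXR-alpha-UAS-bla HEK 293T. Medium: 2% charcoal-stripped FBS. Treatment: 16 h, 37 C. Reagent incubation: 30 min, RT.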

The nature of assay [11]: qHTS assay to identify small molecule antagonists of the retinoid acid receptor (RAR) signaling pathway - cell viability counter screen (AID 1159551). Note: % is set by controls: 0 for no effect and ±100 for the full control effect; nearly all actives have a fitted effect of over 35% in size. A digest of the protocol: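 Seed C3RL4 cells; next day add compound, then retinol to 1 uM final; incubate 6 h at 37 C; add CellTiter-Glo; read luminescence after 30 min at RT.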
Assay [12] can be described thus: qHTS assay to identify small molecule antagonists of the retinoic acid receptor (RAR) signaling pathway (AID 1159552). Put shortly: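 Antagonism of retinol-induced RARE reporter activity was measured in C3RL4 cells. Exposure to compounds and 1 uM final retinol lasted 6 hr at 37 C, with luminescence as endpoint.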
The nature of assay [13]: qHTS assay to identify small molecule agonists of the retinoic acid receptor (RAR) signaling pathway (AID 1159553). Note: % is set by controls: 0 for no effect and ±100 for the full control effect. A digest of the protocol:
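Activation of retinol signaling was monitored via a RARE luciferase reporter in C3RL4 cells. After 6 hr compound treatment at 37 C, detection reagent was added for 30 min at room temperature before luminescence reading.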

Assay [14] in a line: qHTS assay to identify small molecule antagonists of the estrogen related receptor (ERR) signaling pathway from Tox21 library - cell viability counter screen (AID 1224834). Note: % is set by controls: 0 for no effect and ±100 for the full control effect; nearly all actives have a fitted effect of over 30% in size. Put shortly:
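CellTiter-Fluor fluorescence measured; ERR cells; 17.5 h compound incubation at 37 C; 30 min reagent step.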

Assay [15] deals with Luciferin 4-monooxygenase (Photinus pyralis) (UniProt P08659). Briefly: qHTS assay to identify small molecule inhibitors of firefly luciferase (AID 1224835). Note: series mostly up to about 120 µM; % is set by controls: 0 for no effect and ±100 for the full control effect; nearly all actives have a fitted effect of over 25% in size. A digest of the protocol:
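Inhibition of purified Photinus luciferase is measured by luminescence. Substrate levels (D-luciferin, ATP) sit at their KM values. Each compound is tested in a concentration series.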

Assay [16] is described as follows: qHTS assay to identify small molecule agonists of the constitutive androstane receptor (CAR) signaling pathway - cell viability counter screen (AID 1224836). Note: series mostly up to about 92 µM; % is set by controls: 0 for no effect and ±100 for the full control effect; nearly all actives have a fitted effect of over 45% in size. Put shortly:
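Double-stable HepG2 hepatoma cells (hCAR plus CYP2B6-2.2kb) are treated for 23 h at 37 C with test compounds in 15-point concentration series. PK11195 at 0.75 uM final is co-added. Cell viability is quantified by CellTiter-Fluor.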

The nature of assay [17]: qHTS assay to identify small molecule antagonists of the constitutive androstane receptor (CAR) signaling pathway - cell viability counter screen (AID 1224837). Note: series mostly up to about 92 µM; % is set by controls: 0 for no effect and ±100 for the full control effect; nearly all actives have a fitted effect of over 45% in size. A digest of the protocol: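 Using CellTiter-Fluor, viability is scored in HepG2 cells stably carrying hCAR and a 2.2kb CYP2B6 reporter after 23 hr compound exposure across 15 concentrations, with CITCO present at 50 nM.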

The target of assay [18] is Nuclear receptor subfamily 1 group I member 3 (Homo sapiens) (UniProt Q14994). Briefly: qHTS assay to identify small molecule antagonists of the constitutive androstane receptor (CAR) signaling pathway (AID 1224838).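 Note: HepG2 cells stably expressing hCAR with CYP2B6 luciferase reporter stimulated by CITCO; % is set by controls: 0 for no effect and ±100 for the full control effect; nearly all actives have a fitted effect of over 40% in size.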 Put shortly:
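Reporter luminescence was quantified after 24 h exposure of hCAR/CYP2B6-2.2kb double-stable HepG2 cells to compounds at 15 concentrations in the presence of 50 nM CITCO final.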

The target is the same in assay [19]. Briefly: qHTS assay to identify small molecule agonists of the constitutive androstane receptor (CAR) signaling pathway (AID 1224839). Note: series mostly up to about 92 µM; % is set by controls: 0 for no effect and ±100 for the full control effect; nearly all actives have a fitted effect of over 15% in size. Put shortly: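 Readout: firefly luciferase luminescence via ONE-Glo. System: HepG2 double-stable for hCAR and CYP2B6-2.2kb. Conditions: 15-point compound titration, PK11195 at 0.75 uM final, 24 h incubation.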
The nature of assay [20]: qHTS assay to identify small molecule antagonists of the estrogen related receptor signaling pathway with the pleiotropic PPARgamma coactivator (PGC) from Tox21 10K library - cell viability counter screen (AID 1224840; active = well fitted cell-killing curve with a large enough effect in the repeat runs, not every such curve was filed as active; note: % is set by controls: 0 for no effect and ±100 for the full control effect; nearly all actives have a fitted effect of over 40% in size). Put shortly:
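Here the PGC/ERR cells serve as a cytotoxicity control: they are exposed to compounds for 17.5 hours at 37 C, and live-cell signal is quantified using CellTiter-Fluor fluorescence.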

Inconclusive results are not listed. Values without a mark were called inactive. Activity calls are given as the source filed them. Unless noted, calls come from the whole dose curve; as a rule, active = well fitted curve in the direction sought with a large enough effect in the repeat runs; inconclusive = weak or mixed curves; inactive = no such curve, though single readings can be large; an effect the other way counts as inactive or inconclusive. Non-standard residues stand in square brackets, D forms with d. Residues, ends and D or L forms follow the SMILES beside them. *: point of attachment. Sta = CC(C)C[C@H](N)[C@@H](O)CC(=O)O; Isovaleryl = CC(C)CC(=O)*

Chain of Luciferin 4-monooxygenase (Photinus pyralis) (P08659 whole entry, looked up): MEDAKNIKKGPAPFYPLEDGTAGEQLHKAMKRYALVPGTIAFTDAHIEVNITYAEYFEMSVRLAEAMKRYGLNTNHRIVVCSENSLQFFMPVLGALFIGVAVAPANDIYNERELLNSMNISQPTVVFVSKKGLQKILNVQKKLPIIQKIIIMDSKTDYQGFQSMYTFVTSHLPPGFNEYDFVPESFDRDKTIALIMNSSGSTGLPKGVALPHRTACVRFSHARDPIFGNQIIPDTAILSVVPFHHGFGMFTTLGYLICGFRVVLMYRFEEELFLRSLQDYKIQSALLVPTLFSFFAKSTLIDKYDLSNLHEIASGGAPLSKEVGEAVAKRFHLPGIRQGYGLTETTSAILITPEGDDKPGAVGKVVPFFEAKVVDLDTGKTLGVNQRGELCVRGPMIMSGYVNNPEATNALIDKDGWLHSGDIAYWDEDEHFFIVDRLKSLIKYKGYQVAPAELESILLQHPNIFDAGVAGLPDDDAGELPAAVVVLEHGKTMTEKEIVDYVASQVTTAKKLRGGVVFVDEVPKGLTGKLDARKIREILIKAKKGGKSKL
Chain of Retinoic acid receptor RXR-alpha (Homo sapiens) (P19793 whole entry, looked up): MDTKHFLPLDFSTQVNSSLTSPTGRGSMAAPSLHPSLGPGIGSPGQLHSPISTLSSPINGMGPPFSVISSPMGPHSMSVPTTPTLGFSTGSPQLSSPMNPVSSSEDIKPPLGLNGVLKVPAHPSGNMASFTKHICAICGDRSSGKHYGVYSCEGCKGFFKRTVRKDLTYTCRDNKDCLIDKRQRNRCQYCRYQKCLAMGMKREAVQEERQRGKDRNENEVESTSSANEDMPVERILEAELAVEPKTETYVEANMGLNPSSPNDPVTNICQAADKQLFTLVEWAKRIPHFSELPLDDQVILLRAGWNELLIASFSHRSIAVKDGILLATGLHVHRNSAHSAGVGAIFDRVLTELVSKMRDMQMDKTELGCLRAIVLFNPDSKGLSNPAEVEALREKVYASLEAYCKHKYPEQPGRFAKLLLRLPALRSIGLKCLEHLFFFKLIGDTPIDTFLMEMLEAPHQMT
Chain of Nuclear receptor subfamily 1 group I member 3 (Homo sapiens) (Q14994 whole entry, looked up): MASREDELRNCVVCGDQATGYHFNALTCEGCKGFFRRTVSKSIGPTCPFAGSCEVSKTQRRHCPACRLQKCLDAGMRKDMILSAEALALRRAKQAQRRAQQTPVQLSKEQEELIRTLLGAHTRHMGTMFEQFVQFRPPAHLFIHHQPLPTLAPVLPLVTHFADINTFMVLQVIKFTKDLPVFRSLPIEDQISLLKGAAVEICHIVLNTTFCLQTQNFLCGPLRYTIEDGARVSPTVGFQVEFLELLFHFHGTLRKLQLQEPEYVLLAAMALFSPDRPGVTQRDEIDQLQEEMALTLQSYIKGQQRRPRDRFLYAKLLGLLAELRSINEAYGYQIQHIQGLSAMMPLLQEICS

In the case of `CC(=O)Nc1ccc(OCCOCCOc2ccc(NC(C)=O)cc2)cc1`, the outcome in assay [1], in assay [2], in assay [4], in [5], in assay [6] and in assay [7] was inactive. In addition, the result in [11], in [12], in assay [14], in assay [16], in [17] and in assay [18] was inactive. Besides, the molecule was classed as inactive in [20]. Also, the Potency result in assay [3], in assay [8], in assay [9], in [10], in assay [13] and in assay [15] was “inactive” each time. Besides, the Potency result in assay [19] was “inactive”.

Consider `CC(C)CC(=O)N[C@H](C(=O)N[C@H](C(=O)N[C@@H](CC(C)C)[C@@H](O)CC(=O)N[C@@H](C)C(=O)N[C@@H](CC(C)C)[C@@H](O)CC(=O)O)C(C)C)C(C)C` (Isovaleryl-VV[Sta]A[Sta]-OH), for which the molecule was called inactive in assay [1], in assay [2], in assay [4], in assay [5], in assay [6] and in assay [7]. Further, the molecule was classed as inactive in assay [11], in assay [12], in assay [14], in assay [16], in assay [17] and in assay [18]. Further, the molecule was called inactive in [20]. For the same molecule, the Potency entry in assay [3], in assay [8], in [9], in assay [10], in assay [13] and in assay [15] was “inactive” each time.

As for `OCCC(F)(F)C(F)(F)C(F)(F)C(F)(F)C(F)(F)C(F)(F)F`, the outcome in [1], in [2], in [4], in assay [5], in assay [6] and in [7] was inactive. In addition, the call in [11], in [12], in [14], in [16], in [17] and in [18] was inactive. Moreover, in assay [20], the call was inactive. In addition, the Potency entry in assay [3], in assay [8], in assay [9], in [10], in assay [13] and in assay [15] was “inactive” each time. In addition, the Potency result in assay [19] was “inactive”.

In the case of `CCCc1ncc(C(=O)O)s1`, the outcome in assay [1], in assay [2], in [4], in assay [5], in assay [6] and in assay [7] was inactive. Also, the molecule was called inactive in [11], in assay [12], in assay [14], in [16], in assay [17] and in assay [18]. The molecule was called inactive in assay [20]. Further, the Potency result in assay [3], in [8], in assay [9], in [10], in [13] and in assay [15] was “inactive” throughout.

For `CC/C=C\CCCCCCCCCCOC(C)=O`, the molecule was called inactive in assay [2], in assay [4], in assay [5], in assay [6], in [7] and in [11]. Moreover, the result in assay [12], in [14], in [16], in assay [17], in assay [18] and in assay [20] was inactive. Besides, the Potency entry in [3], in assay [8], in assay [9], in assay [10], in [13] and in assay [15] was “inactive” each time. For the same molecule, the Potency result in [19] is “inactive”.

Consider `c1cc2ccc3ccc4ccc5cccc6c(c1)c2c3c4c56`, for which, in [2], the activity, negative = cytotoxic was -1.06% [at 3.12 µM]. In assay [3], the Potency is 1740 nM (active). In addition, the activity change, negative = cytotoxicity is 6.55% [at 3.11 µM] in assay [4], 0.199% [at 2.72 µM] in assay [10], 4.71% [at 3.27 µM] in [11] and 2.07% [at 3.26 µM] in [17]. Moreover, the activity, negative = cytotoxicity in assay [5] was 0.12% [at 3.27 µM]. In addition, the activity change, negative = inhibition in [6] was 7.63% [at 3.27 µM]; in assay [15], 1.19% [at 4.07 µM]. For the same molecule, the viability change, negative = cytotoxic is -12.5% [at 2.72 µM] in assay [7], 2.9% [at 3.27 µM] in assay [14], 2.84% [at 3.27 µM] in assay [16] and -0.219% [at 3.27 µM] in assay [20]. Further, the activation is -1.11% [at 2.72 µM] in assay [8], 5.24% [at 2.71 µM] in assay [9], -0.114% [at 3.75 µM] in assay [13] and 5.04% [at 3.27 µM] in assay [19]. For the same molecule, the activity, negative = inhibition in assay [12] is -1.28% [at 3.27 µM]; in assay [18], 27.3% [at 3.26 µM].
